Screening data (PubChem BioAssay)
Peg3 promoter = Peg3 promoter-driven luciferase inhibitors, primary screen, cell-based, HeLa, luciferase luminescence; inhibition, % at 20 µM; hit rate 1.7% among 360,000; HeLa PEG-Prom luciferase reporter, overnight;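 active = inhibition of at least 50% at 20 µM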
HSP90 inh = HSP90 inhibitors, primary screen, cell lysate, luminescence; Heat shock protein HSP 90 (rabbit reticulocyte lysate; luciferase refolding); Rabbit reticulocyte lysate, luciferase refolding luminescence, 3 h; inhibition, % at 5.6 µM; hit rate 0.91% among 290,000; AID 1789, 2009;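 active = inhibition above the screen-wide mean plus 3 SD, computed separately per campaign, cut at about 16% in these data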;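 note: inhibitors lower the luminescence because luciferase stays unfolded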
CF NFkB block = inhibitors of PAF-induced NF-kB signaling, primary screen, cell-based, GFP fluorescence, uHTS; KKLEB NF-kB-GFP reporter, GFP fluorescence overnight; inhibition, % at 5 µM; hit rate 0.86% among 360,000; AID 588850, 2011;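 active = at least 50% inhibition at 5 µM, scaled per plate between neutral and stimulator controls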;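 note: PAF is a Pseudomonas aeruginosa culture filtrate used as stimulus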
LGR2 antag = inhibitors of bursicon-induced LGR2 CRE-luciferase signal, primary screen, cell-based, HEK293, CRE-luciferase reporter, bursicon stimulation; Drosophila bursicon receptor LGR2 (rickets); AID 720647, 2013; bursicon-stimulated, 4 h; hit rate 0.35% among 380,000; inhibition, % at 9.99 µM;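 active = drop in luminescence signal, shown as inhibition above about 50% in the replicate tests, limit read from the data, passing the limit was not always enough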;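 note: agonist challenge used bursicon conditioned medium at about half maximal strength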
KKLEB tox = cytotoxicity in KKLEB CF airway cells, primary screen, cytotoxicity control for CF NF-kB inhibitor project, cell-based, uHTS, fluorescence assay plates; KKLEB CF airway cells viability, ATPlite luminescence, overnight; hits give low values; cells stimulated with P. aeruginosa culture filtrate; activity change (cytotoxicity), % at 5 µM; hit rate 0.36% among 360,000; AID 602141, 2011;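 active = corrected activity change at or below -50% at 5 µM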
Mdm2-MdmX inh = inhibitors of human Mdm2-MdmX association, primary screen, cell-based, luminescence, split luciferase, SaOS-2, uHTS | Protein Mdm4 (Homo sapiens) + E3 ubiquitin-protein ligase Mdm2 (Homo sapiens), … | SaOS-2 split-luciferase Mdm2/MdmX complementation | inhibition, % at 8 µM | hit rate 3% among 330,000 | AID 485346, 2010;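 active = inhibition of at least 50% at 8 µM in the primary screen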
Target sequence (O15151 whole entry, looked up): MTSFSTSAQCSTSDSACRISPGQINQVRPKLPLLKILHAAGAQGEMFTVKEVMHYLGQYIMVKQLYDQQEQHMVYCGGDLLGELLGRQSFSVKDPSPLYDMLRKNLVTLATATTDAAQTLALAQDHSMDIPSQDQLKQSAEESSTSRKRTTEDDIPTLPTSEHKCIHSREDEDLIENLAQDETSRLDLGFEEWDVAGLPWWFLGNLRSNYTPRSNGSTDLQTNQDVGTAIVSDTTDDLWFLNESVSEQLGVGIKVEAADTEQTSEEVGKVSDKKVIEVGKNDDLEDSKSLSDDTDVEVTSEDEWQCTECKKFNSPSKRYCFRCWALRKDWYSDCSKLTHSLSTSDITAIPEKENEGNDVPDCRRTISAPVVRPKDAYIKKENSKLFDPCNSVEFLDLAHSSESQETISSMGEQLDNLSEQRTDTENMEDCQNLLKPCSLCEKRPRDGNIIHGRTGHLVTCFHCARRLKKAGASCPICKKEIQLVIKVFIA
Target sequence (Q00987 whole entry, looked up): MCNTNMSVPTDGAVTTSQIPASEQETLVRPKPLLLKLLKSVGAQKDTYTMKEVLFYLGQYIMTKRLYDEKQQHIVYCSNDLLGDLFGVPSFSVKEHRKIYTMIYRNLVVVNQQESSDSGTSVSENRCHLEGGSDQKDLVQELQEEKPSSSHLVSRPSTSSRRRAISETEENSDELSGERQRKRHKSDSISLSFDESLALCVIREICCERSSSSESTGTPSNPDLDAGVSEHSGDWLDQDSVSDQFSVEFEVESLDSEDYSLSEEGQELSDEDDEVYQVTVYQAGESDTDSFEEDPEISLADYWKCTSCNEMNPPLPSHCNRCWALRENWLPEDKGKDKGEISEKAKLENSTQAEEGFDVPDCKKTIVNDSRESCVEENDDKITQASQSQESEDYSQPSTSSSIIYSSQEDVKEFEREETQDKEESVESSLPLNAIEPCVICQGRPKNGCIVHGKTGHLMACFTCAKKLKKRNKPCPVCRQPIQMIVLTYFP
Mdm2 MdmX conf = Mdm2-MdmX complex disruptors, retested hits, confirmation, luminescence, single concentration; hit rate 55% among 10,000; AID 489028, 2010; shares compounds with Mdm2-MdmX inh; inhibition, % at 8 µM; Mdm2-MdmX binding, luminescent assay; in the data active = inhibition above about 40%
FLuc counter = full-length luciferase signal inhibition, confirmation, counter-screen for Mdm2/MdmX interaction inhibitor project, cell-based, single concentration, SaOS-2; hit rate 77% among 6,200; inhibition, % at 8 µM; AID 504607, 2011; shares compounds with Mdm2-MdmX inh; SaOS-2 full-length luciferase counterscreen, luminescence;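 active = mean inhibition at 8 µM reaching about 37%, which flags the compound as non-specific, limit read from the data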;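 note: p53-null SaOS-2 cells with luciferase driven by a doxycycline-inducible promoter; compound on cells about two nights before reading with doxycycline added after day one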
Each line names hits and unclear results; the compound was inactive in the other large screens (follow-up assays come after a bar, where shown); ! = a repeat was not active. An excerpt weighted towards active compounds, which were near 3.6% of everything screened.

COc1ccc(C(=O)N/N=C/c2ccccc2OC(=O)c2ccccc2)cc1	Mdm2-MdmX inh 53 | Mdm2 MdmX conf 41 | FLuc counter 112
O=c1c2ccccc2nnn1CSc1nnc(-c2cccs2)n1Cc1ccccc1	Mdm2-MdmX inh 61 (no result: LGR2 antag) | Mdm2 MdmX conf 49 | FLuc counter 72
Cc1ccnc(NC(c2ccccc2)c2ccc3cccnc3c2O)c1 (stereo unspecified)	none (no result: HSP90 inh, Mdm2-MdmX inh)
CCCNS(=O)(=O)c1cccc(C(=O)OCc2cc(=O)oc3cc(OC)ccc23)c1	Mdm2-MdmX inh 70 | Mdm2 MdmX conf 56 | FLuc counter 66
N#CC1=C2SCC(O)(c3ccccc3)N2C(=O)CC1c1ccccc1F (stereo unspecified)	Mdm2-MdmX inh 87 (no result: LGR2 antag) | Mdm2 MdmX conf 83 | FLuc counter 40
OC(CNCCc1ccccc1)COc1ccc(OCC(O)CNCCc2ccccc2)cc1 (stereo unspecified)	Peg3 promoter 102, Mdm2-MdmX inh 99 (no result: LGR2 antag) | Mdm2 MdmX conf 76 | FLuc counter 47
C[C@@H]1CCCCO[C@H](CN(C)S(=O)(=O)c2cn(C)cn2)[C@@H](C)CN([C@@H](C)CO)C(=O)c2cc(NC(=O)Cc3ccccc3)ccc2O1	none (no result: Peg3 promoter, HSP90 inh, CF NFkB block, KKLEB tox, Mdm2-MdmX inh)
O=C(Nc1nc(-c2ccccn2)cs1)c1ccc([N+](=O)[O-])o1	Mdm2-MdmX inh 77 | Mdm2 MdmX conf 68 | FLuc counter 37
Cc1cccc2cc(C(c3nnnn3Cc3ccccc3)N3CCCc4ccccc43)c(=O)[nH]c12 (stereo unspecified)	Mdm2-MdmX inh 88 | Mdm2 MdmX conf inactive
COc1ccccc1NS(=O)(=O)c1cccc(NC(=O)Nc2ccc(Cl)cc2)c1	Mdm2-MdmX inh 93.8 | Mdm2 MdmX conf 42.6 | FLuc counter 69.2
COc1cc(CNC(C)c2ccccc2)cc(Cl)c1OCC(=O)Nc1ccccc1 (stereo unspecified)	Mdm2-MdmX inh 67.7 | Mdm2 MdmX conf 56.3 | FLuc counter 51.5
CC(C)N(CCNCC(O)COc1ccc(C(C)(C)c2ccccc2)cc1)C(C)C (stereo unspecified)	none
Cc1cccn2c(=O)c3cc(C(=O)NCCc4ccccc4)c(=N)n(Cc4ccco4)c3nc12	Mdm2-MdmX inh 100 | Mdm2 MdmX conf 92 | FLuc counter inactive
COc1ccc(/C=C2/SC(=S)N(CCCC(=O)Nc3ccccc3C(=O)O)C2=O)cc1	none
COc1ccc(CNC(=O)Cc2csc(Nc3nc(=S)[nH]c4ccccc34)n2)cc1	none
COc1ccc(/C=C(\C#N)c2nc3ccc(C)cc3[nH]2)cc1Oc1ccc(C(F)(F)F)cc1[N+](=O)[O-]	Mdm2-MdmX inh 83 | Mdm2 MdmX conf inactive
N#Cc1c(SCC(=O)Nc2ccc(Cl)cc2Cl)sc2c(O)cc(=O)[nH]c12	Mdm2-MdmX inh 62 | Mdm2 MdmX conf inactive
C[C@H](CO)N1C[C@H](C)[C@@H](CN(C)Cc2ccc(-c3ccccc3)cc2)Oc2ccc(NC(=O)CCN3CCOCC3)cc2CC1=O	none (no result: Peg3 promoter, HSP90 inh, CF NFkB block, KKLEB tox, Mdm2-MdmX inh)
CCN(CC)C(=O)[C@H]1C[C@H](CC(=O)NCc2ccco2)C(=O)N2CCc3c([nH]c4ccc(Cl)cc34)[C@]12C	none (no result: HSP90 inh)
CC(C)C(=O)NC(c1ccc(Cl)cc1Cl)c1ccc2cccnc2c1O (stereo unspecified)	Mdm2-MdmX inh 84 | Mdm2 MdmX conf 91 | FLuc counter inactive
O=C(Cn1nc(-c2ccccc2)ccc1=O)Nc1ccc(NC(=O)c2ccccn2)cc1	Mdm2-MdmX inh 83 | Mdm2 MdmX conf inactive
Cc1nn(CC(=O)NC(C)c2ccccc2)c(C)c1[N+](=O)[O-] (stereo unspecified)	none
COc1cc(C(=O)NCCCCCCNC(=O)c2cc(OC)c(OC)c(OC)c2)cc(OC)c1OC	Mdm2-MdmX inh 52 | Mdm2 MdmX conf inactive
Cc1ccc(CN=C(N)Nc2nc(C)cc(C)n2)cc1	Mdm2-MdmX inh 68 | Mdm2 MdmX conf 59 | FLuc counter 63
COc1ccc2c(c1)c(CC(=O)Nc1nnc(C3CC3)s1)c(C)n2C(=O)c1ccc(Cl)cc1	Mdm2-MdmX inh 83 | Mdm2 MdmX conf 80 | FLuc counter 65
C[C@@H]1CN([C@@H](C)CO)C(=O)c2cc(NC(=O)CCC(F)(F)F)ccc2O[C@@H](C)CCCCO[C@H]1CN(C)C(=O)CCCN(C)C	none (no result: Peg3 promoter, HSP90 inh, CF NFkB block, KKLEB tox, Mdm2-MdmX inh)
O=C(Cc1ccccc1)N1CC(=O)N2[C@H](CO)[C@@H](c3ccc(-c4cccc(F)c4)cc3)[C@@H]2C1	none (no result: Peg3 promoter, HSP90 inh, CF NFkB block, KKLEB tox, Mdm2-MdmX inh)
C[C@@H]1CN([C@H](C)CO)C(=O)c2cc(NC(=O)Cc3ccccc3)ccc2O[C@@H](C)CCCCO[C@H]1CN(C)S(=O)(=O)c1cccs1	none (no result: Peg3 promoter, HSP90 inh, CF NFkB block, KKLEB tox, Mdm2-MdmX inh)
CC(SC1=NCCS1)C(=O)Nc1nnc(-c2ccc(F)cc2)s1 (stereo unspecified)	none
C/C=C/c1cnc2c(c1)C(=O)N([C@H](C)CO)C[C@@H](C)[C@@H](CN(C)S(=O)(=O)c1ccccc1F)O2	none (no result: Peg3 promoter, HSP90 inh, CF NFkB block, KKLEB tox, Mdm2-MdmX inh)
CC(C)(C)OC(=O)[C@H](Cc1ccccc1)NC(=O)c1nc[nH]c1C(=O)N1CCN(C(=O)OC(C)(C)C)CC1	Mdm2-MdmX inh 74.0 | Mdm2 MdmX conf inactive
CC(=O)[C@@]1(O)CC[C@H]2[C@@H]3CCC4=CC(=O)CC[C@]4(C)[C@H]3[C@@H](O)C[C@@]21C	none
Cn1c(SCC(=O)Nc2cccc(C(=O)O)c2)nnc1-c1cc2cc(Br)ccc2o1	none (no result: LGR2 antag)
C=CC(C)(C)c1c(O)c(CC=C(C)C)c(O)c2c(=O)c3ccc(O)c(O)c3oc12	Peg3 promoter 61, CF NFkB block 54, Mdm2-MdmX inh 92 (no result: HSP90 inh, LGR2 antag) | Mdm2 MdmX conf 86 | FLuc counter 55
CC1c2cc3c(cc2CCN1C(=O)c1cccc(Cl)c1)OCCCO3 (stereo unspecified)	Mdm2-MdmX inh 56.7 (no result: LGR2 antag) | Mdm2 MdmX conf 44.2 | FLuc counter 62.0
O=C1/C(=C/c2ccccc2)SC(=S)N1C1CCS(=O)(=O)C1 (stereo unspecified)	none
Cn1nnc2c[n+](CC(=O)c3ccc4ccccc4c3)cc(Br)c21	Mdm2-MdmX inh 65 | Mdm2 MdmX conf inactive | FLuc counter 63
COc1ccc(CN(C(=O)CSc2nnc(-c3ccc(F)cc3)o2)c2ccc(F)cc2)cc1	none
CCN(CC)CCCN=C1N[C@@H](c2cccc(F)c2)C(C(=O)OC)=C(C)N1Cc1ccccc1	Peg3 promoter 96.9, Mdm2-MdmX inh 99.6 (no result: HSP90 inh) | Mdm2 MdmX conf 83.1 | FLuc counter 58.7
Cc1cc(NC(=O)CCN2C(=O)c3ccccc3C2=O)no1	none
COc1ccccc1NC(=O)N(Cc1ccco1)Cc1cc2ccc(C)c(C)c2[nH]c1=O	none (no result: LGR2 antag)
